Source: PubChem BioAssay (several laboratories)
Shown are actives, neighbours in structure and some others; about 2.8% of the full set was active somewhere.
PAX8 inh HTS: inhibitors of PAX8-driven TPO luciferase reporter, primary screen, RMG-I cells, single concentration; SteadyGlo, 24 h; inhibition, % at 12.6 µM; hit rate 1.2% among 360,000;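 active = mean replicate inhibition at least 60% with every replicate also reaching 60%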;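 also: luciferase light reporting Pax8 driven TPO promoter activity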
LGR2 antag: inhibitors of bursicon-induced LGR2 CRE-luciferase signal, primary screen, cell-based, HEK293, CRE-luciferase reporter, bursicon stimulation; inhibition, % at 9.99 µM; AID 720647, 2013; bursicon-stimulated, 4 h; hit rate 0.35% among 380,000;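 active = drop in luminescence signal, shown as inhibition above about 50% in the replicate tests, limit read from the data, passing the limit was not always enough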;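 also: agonist challenge used bursicon conditioned medium at about half maximal strength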
TROY signal inh: inhibitors of TROY-driven NF-kB signaling, primary screen, Q293 LMP1-TROYcd cells, NF-kB luciferase, uHTS. Q293 LMP1-TROYcd NF-kB luciferase reporter, 4 h. inhibition, % at 10 µM. hit rate 0.98% among 360,000;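 active = compounds whose plate-normalised and pattern-corrected inhibition of the luciferase reporter signal at the single screening dose is 50% or more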
EWS-Fli block: EWS/Fli-driven NR0B1 reporter inhibitors, primary screen, A673 cells, NR0B1 luciferase, luminescence, MLPCN library; viability-normalised; inhibition, % at 12.6 µM; hit rate 0.67% among 350,000;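 active = mean inhibition of at least 50% after viability correction, with every replicate also passing that limit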;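 also: firefly luciferase signal divided by Alamar Blue viability fluorescence both relative to DMSO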
TWEAK-Fn14 inh: inhibitors of TWEAK-Fn14 signaling, primary screen, luciferase reporter cells, uHTS; inhibition, % at 10 µM; hit rate 2% among 360,000; TWEAK-stimulated Fn14 reporter cells, luciferase luminescence, 8 h; in the data active = inhibition above about 50%
A number is an active result; - = inactive; ? = inconclusive; . = not tested or not shown.

SMILES	PAX8 inh HTS	LGR2 antag	TROY signal inh	EWS-Fli block	TWEAK-Fn14 inh
NC(=O)c1cc([N+](=O)[O-])ccc1NCc1ccc(F)cc1	-	-	-	-	-
Cc1ccc(-c2ccc3c(c2)O[C@H](CN(C)C(=O)Nc2ccccc2)[C@H](C)CN([C@@H](C)CO)S3(=O)=O)cc1	-	-	.	-	.
C/C=C/c1ccc([C@@H]2[C@@H](CNC(=O)c3ccccc3)N(C(C)=O)[C@H]2CO)cc1	-	-	.	-	.
Cc1cccc(S(=O)(=O)Nc2ccc3c(c2)OCCO3)c1	-	-	-	-	-
Cc1cc(N2CCN(C)CC2)nc2ccc(NC(=S)N3CCCCC3)cc12	-	-	54	-	-
CNC(=O)C[C@H]1CC[C@H]2[C@@H](COc3ccc(NC(=O)c4ccc5c(c4)OCO5)cc3C(=O)N2C)O1	-	-	.	-	.
Cc1ccc(/C=N/NC(=O)c2csc3c2CCCC3)cc1	.	.	-	.	-
S=C(NNc1ccnc2cc(Cl)ccc12)Nc1ccccc1Cl	-	-	66.0	.	63.9
COc1cc(OC)c2c(-c3cccc(-c4ccc(N(C)C)cc4)c3)cc(=O)oc2c1	77	-	-	?	52
CCc1ccc(Nc2cc(C)nc3ncnn23)cc1	-	-	-	-	-
Cc1ccc(S(=O)(=O)N(C)C[C@@H]2Oc3ccc(NC(=O)Nc4ccc5c(c4)OCO5)cc3CC(=O)N([C@@H](C)CO)C[C@@H]2C)cc1	-	-	.	63.4	.
Cc1ccc(/C=N/NC(=O)c2ccncc2)cc1	-	-	-	-	-
Cc1ccc(S(=O)(=O)N(C)C[C@@H]2OCCCC[C@@H](C)Oc3ccc(NS(=O)(=O)c4cn(C)cn4)cc3C(=O)N([C@H](C)CO)C[C@@H]2C)cc1	-	-	.	-	.
CCOC(=O)CC1CCCCN1C(=O)c1cc(COc2cccc3cnccc23)on1 (stereo unspecified)	-	-	-	-	62
CCCNC(=O)N1CC2(C1)CN(C(=O)CC)[C@H](CO)c1[nH]c3cc(OC)ccc3c12	.	-	.	-	.
COc1ccc([Si](C)(C)[C@H]2[C@H](CCO)O[C@@]3(C(=O)N4c5c(cc(OC)cc53)C(C)=CC4(C)C)[C@@H]2C)cc1	102.2	.	.	-	.
C[C@H](CO)N1C[C@H](C)[C@H](CN(C)S(=O)(=O)c2ccc(F)cc2)Oc2c(NC(=O)Nc3ccc4c(c3)OCO4)cccc2C1=O	-	.	.	-	.
C[C@@H]1CN([C@@H](C)CO)C(=O)c2cc(NC(=O)Nc3cccc4ccccc34)ccc2O[C@@H]1CN(C)Cc1ccc2c(c1)OCO2	76	-	.	-	.
O=C1c2cccnc2C(=O)N1CO	.	.	-	.	-
NC(=O)c1cc([N+](=O)[O-])ccc1NCc1ccc(N)cc1	-	-	67.2	73.9	84.2
O=S(=O)(c1cccc(F)c1)N1CC[C@@H]2[C@@H](CO)Nc3ccc(Br)cc3[C@@H]21	-	-	.	-	.
COC(=O)c1ccc(Nc2cc(C)nc3ccc(C)cc23)cc1	-	74	-	-	-
COc1ccc(-c2c[n+]3c(n2-c2ccc(C)cc2)CCCCC3)cc1	99	.	-	-	-
CCCC(=O)Nc1ccc2c(c1)OC[C@@H](C)N(C(=O)CC)C[C@@H](C)[C@H](OC)CN(C)C2=O	-	-	.	-	.
CN1CCN(C(=O)/C(=C/c2ccc([N+](=O)[O-])cc2)NC(=O)c2ccccc2)CC1	-	-	-	-	54
SMILES	PAX8 inh HTS	LGR2 antag	TROY signal inh	EWS-Fli block	TWEAK-Fn14 inh
Cc1ccc(S(=O)(=O)Nc2ccc3c(c2)CC(=O)N([C@H](C)CO)C[C@H](C)[C@@H](CN(C)C(=O)NC(C)C)O3)cc1	-	-	.	-	.
COc1ccc(NC(=O)N(C)C[C@H]2Oc3c(NS(C)(=O)=O)cccc3C(=O)N([C@@H](C)CO)C[C@H]2C)cc1	.	-	.	-	.
CSc1nc2ccc(S(=O)(=O)N3CCCC3)cc2s1	.	-	-	.	-
COc1ccc(S(=O)(=O)N[C@@H]2C=C[C@@H](CC(=O)NCc3ccccc3F)O[C@H]2CO)cc1	-	-	.	-	.
CCOC(=O)C1CCN(c2c(Nc3ccc4c(c3)OCCO4)c(=O)c2=O)CC1	-	-	63	-	81
C[C@H]1CN([C@@H](C)CO)C(=O)Cc2cc(NC(=O)Nc3ccc(F)cc3)ccc2O[C@H]1CN(C)Cc1ccc(Cl)c(Cl)c1	110	-	.	-	.
O=C(Nc1ccc2c(c1)OCCO2)C1CCN(S(=O)(=O)c2cccs2)CC1	.	.	-	.	-
Cc1ccccc1CNC(=O)/C=C\C(=O)O	-	-	75	.	-
Cc1ccc(C(=O)c2ccc(C)cc2)cc1	-	-	-	-	-
Cc1ccc(S(=O)(=O)Nc2ccc3c(c2)C(=O)N([C@@H](C)CO)C[C@H](C)[C@@H](CN(C)C(=O)Nc2cccc4ccccc24)OCCCC[C@H](C)O3)cc1	70	-	.	-	.
O=C1c2ccccc2C2=Nc3ccccc3SC(c3cccc(F)c3)C12 (stereo unspecified)	-	-	71	.	-
Cc1ccc(NC(=O)c2c([N+](=O)[O-])c(C(C)(C)C)nn2C)c(C)c1	128	-	-	-	-
Cc1ccc(C2=NN(C(=O)CCl)C(c3cccs3)C2)o1 (stereo unspecified)	65	-	-	-	-
Cc1cccc2c3nc4ccccc4nc3n(CCCN3C(=O)c4ccccc4C3=O)c12	-	-	-	.	71
CN(C(=O)/C=C/c1cnc2ccccc2c1)C1CCCCC1	-	-	-	-	52
O=C(COc1ccc(C(=O)c2ccc(F)cc2)cc1)Nc1cccc(S(=O)(=O)N2CCOCC2)c1	-	-	54.4	-	57.2
COc1ccc(C(=O)N2CCC(C(=O)Nc3ccc4c(c3)OCCO4)CC2)cc1	.	.	-	.	79.3
CCCCN(CC)C(=S)Nc1ccc2nc(N3CCN(C)CC3)cc(C)c2c1	-	-	67.8	-	54.8
COc1cccc(CNC(=O)C[C@@H]2CC[C@@H]3[C@@H](COc4ccc(NC(C)=O)cc4C(=O)N3C)O2)c1	-	-	.	-	.
O=C(O)CSc1cc(NS(=O)(=O)c2ccc(Cl)cc2)c2ccccc2c1O	-	-	-	-	93.6
CCO[C@@H]1OC(C(=O)NCc2nc3ccccc3[nH]2)=C[C@H](C(C)(C)C)[C@H]1CCCO	64	-	-	53	-
CC(C)C(=O)N1CCN(c2ccc(NC(=O)c3ccc(Br)o3)cc2)CC1	-	.	-	.	-
C[C@H]1CN([C@@H](C)CO)C(=O)c2cc(NS(=O)(=O)c3ccc(F)cc3)ccc2O[C@@H]1CN(C)CC1CC1	-	-	.	.	.
C[C@H]1CN([C@@H](C)CO)C(=O)c2cc(C#Cc3ccccc3F)cnc2O[C@H]1CN(C)C(=O)C1CCC1	-	-	.	-	.
COc1ccc(NC(=O)N(C)C[C@H]2OCCCC[C@@H](C)Oc3ccc(NC(=O)CCC(F)(F)F)cc3C(=O)N([C@H](C)CO)C[C@H]2C)cc1	-	-	.	-	.
CCC(=O)N1CC(=O)N2[C@H](C1)[C@H](c1ccc(C#Cc3cccnc3)cc1)[C@@H]2CO	-	-	.	-	.
CC(NC(=O)/C=C/c1cnc2ccccc2n1)C12CC3CC(CC(C3)C1)C2 (stereo unspecified)	-	-	75.0	-	76.8
